# According to PubChem BioAssay AID1117283 (Broad Institute, 2014):
# Results with a measured potency or affinity are listed apart. Calls of active or inactive are those of the source.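 How the source made its calls: active means fluorescent signal decreased by at least 40%; inconclusive means no clear call, values can overlap the other calls; inactive means the rest, including activity opposite to the expected direction.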
# Assay: inhibition of fibronectin matrix deposition – AH1F cells, Alexa488-fibronectin fluorescence, cherry-pick, set 2, dose response (AID 1117283);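 further: AH1F fibroblasts given Alexa488-labelled fibronectin at 24 nM final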
# Conditions: AH1F fibroblasts, overnight; series mostly up to 35 µM
row,Structure (SMILES),outcome
1,Cc1ccc(S(=O)(=O)N2CC3(C)CN(S(=O)(=O)c4ccc(C)cc4)CC(C)(C2)C3=O)cc1,inactive
2,CO[C@H]1CN(C)C(=O)c2cc(NC(=O)Nc3cc(Cl)cc(Cl)c3)ccc2OC[C@@H](C)NC[C@@H]1C,inactive
3,CC(C)NC(=O)N(C)C[C@H]1Oc2ccc(NC(=O)CCN3CCOCC3)cc2C(=O)N([C@H](C)CO)C[C@@H]1C,inactive
4,N#Cc1ccc(-c2ccc3c(c2)[C@H]2[C@H](CCN2S(=O)(=O)c2cccc(F)c2)[C@H](CO)N3)cc1,inactive
5,Nc1c(C(=O)NCc2ccco2)nnn1Cc1ccccc1,inactive
6,CN1c2ccc(-c3ccccc3)cc2[C@@H]2[C@@H](CCN2C(=O)CN2CCOCC2)[C@H]1CO,inactive
7,C[C@H](O)C#Cc1ccc2c(c1)O[C@@H](CN(C)C)[C@H](C)CN([C@@H](C)CO)S2(=O)=O,inactive
8,COC(=O)C[C@@H]1CC[C@H]2[C@@H](COc3ccc(NC(=O)Cc4cccs4)cc3C(=O)N2C)O1,inactive
9,C[C@H](CO)N1C[C@H](C)[C@H](CN(C)Cc2ccccc2)Oc2ncc(-c3ccccc3)cc2C1=O,inactive
10,CO[C@H]1CN(C)C(=O)c2cc(NC(=O)Nc3ccc(Cl)c(Cl)c3)ccc2OC[C@H](C)NC[C@H]1C,inactive
11,CO[C@H]1CN(C)C(=O)c2cc(NC(=O)Nc3ccc(C(F)(F)F)cc3)ccc2OC[C@H](C)NC[C@H]1C,inactive
12,O=c1c2cc(N3CCOCC3)ccc2[nH]c(=S)n1Cc1ccc(Cl)cc1,inactive
13,COCC(=O)Nc1ccc2c(c1)C(=O)N(C)[C@@H]1CC[C@@H](CC(=O)NCc3ccccc3Cl)O[C@@H]1CO2,inactive
14,CCc1ccc(NC(=O)CSc2nnc(-c3ccco3)o2)cc1,inactive
15,COc1cccc(-c2ccc3c(c2)[C@H]2[C@H](CCN2S(=O)(=O)c2cccc(OC)c2)[C@H](CO)N3)c1,inactive
16,COCC(=O)Nc1ccc2c(c1)C(=O)N(C)[C@H]1CC[C@H](CC(=O)NCc3ccccc3Cl)O[C@@H]1CO2,inactive
17,CO[C@@H]1CN(C)C(=O)c2ccc(NC(=O)c3ccc(-c4ccccc4)cc3)cc2OC[C@@H](C)NC[C@H]1C,inactive
18,CC(C)(C)[S@@](=O)N1Cc2cc(C(=O)NCc3ccccc3F)nc(-c3cccc(-c4cncnc4)c3)c2[C@H]1CCO,inactive
19,C[C@@H]1CN([C@@H](C)CO)C(=O)c2cc(NC(=O)CCCN(C)C)ccc2O[C@H]1CN(C)Cc1ccc(-c2ccccc2)cc1,inactive

row,Structure (SMILES),outcome
1,CCOc1cccc(C(=O)Nc2ccc(N(CC)CC)cc2)c1,inactive
2,Cc1ccc(-c2nc3ncccc3o2)cc1NC(=O)c1ccco1,inactive
3,CC(NC(=O)CSc1ccc(S(=O)(=O)N2CCOCC2)cn1)c1ccc(Cl)cc1Cl (configuration not stated),inactive
4,O=C(Nc1ccccc1F)N1C[C@@H]2[C@H](c3ccccc31)[C@H](CO)N2C(=O)C1CC1,inactive
5,N#C[C@@H]1[C@@H](c2ccccc2C2=CCCCC2)[C@H](CO)N1S(=O)(=O)c1ccccc1,inactive
6,CO[C@@H]1CN(C)C(=O)c2cc(NC(=O)Nc3cc(Cl)cc(Cl)c3)ccc2OC[C@H](C)NC[C@@H]1C,inactive
7,C[C@H]1CN([C@@H](C)CO)C(=O)c2cc(-c3ccccc3)cnc2O[C@H]1CN(C)Cc1ccccc1,inactive
8,C[C@@H]1CN([C@@H](C)CO)C(=O)c2cc(-c3ccccc3)cnc2O[C@@H]1CN(C)C(=O)c1cccc(F)c1,inactive
9,CO[C@@H]1CN(C)C(=O)c2cc(NC(=O)Nc3ccc(Cl)c(Cl)c3)ccc2OC[C@H](C)NC[C@@H]1C,inactive
10,COc1ccc(Cl)cc1NC(=O)CSc1nc(Nc2ccccc2)nc(N2CCOCC2)n1,inactive
11,CO[C@@H]1CN(C)C(=O)c2ccc(NC(=O)Nc3ccc(Cl)c(Cl)c3)cc2OC[C@@H](C)NC[C@@H]1C,inactive
12,CN1CCN(C(=O)c2cccc(-c3cnc4cnc(-c5ccccc5Oc5ccccc5)cn34)c2)CC1,inactive
13,C[C@H]1CN([C@@H](C)CO)C(=O)c2cccc(NC(=O)Nc3ccc(C(F)(F)F)cc3)c2O[C@@H]1CN(C)C(=O)Nc1cccc2ccccc12,inactive
14,Cc1cccc(N2CCN(S(=O)(=O)c3cn(C)cn3)CC2)c1C,inactive
15,COc1ccc(-c2csc(CCn3nc(C)cc3C)n2)cc1OC,inactive
16,Cc1oc2ccc(O)cc2c1C(=O)c1ccc(Br)cc1,inactive
17,C[C@@H]1CN([C@H](C)CO)C(=O)c2cc(-c3ccccc3)cnc2O[C@@H]1CN(C)Cc1ccccc1,inactive
18,CCOC(=O)c1cnc(SCc2nc(N)nc(Nc3ccc(OC)cc3)n2)nc1N,inactive
